# About 2,000 (36%) of roughly 5,500 compounds were called active. Not shown: some 18% with an inconclusive outcome. Some of the results follow. Values without a mark were called inactive. Cut-off read from the data, not from the text of the source: active = normalized growth mostly below about 0.91 (no sharp cut-off); inconclusive = no clear call, values can overlap the other calls; inactive = mostly above about 0.92.
# Experiment: chemical genetic growth profiling, strain panel (AID 1159580);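 note: tested at 20 µM; growth read once vehicle control cultures reached saturation at 30 °C; 1 = growth at the plate median or of vehicle wells; lower values mean less growth of the strain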
# Details: growth OD
structure (smiles),measurement,setting,value
COc1ccc(C2CC(=O)c3ccc(OC)cc3O2)cc1 (centres undefined),normalized growth,"S. cerevisiae deletion strains, locus YKL068W, hits give low values",0.97
same,normalized growth,"S. cerevisiae deletion strains, locus YKL085W, strain MDH1 (second series), hits give low values",0.982
same,normalized growth,"S. cerevisiae deletion strains, locus YKL085W, strain MDH1, hits give low values",0.982
same,normalized growth,"S. cerevisiae deletion strains, locus YKL160W, strain elf1, hits give low values",0.908
same,normalized growth,"S. cerevisiae deletion strains, locus YKL190W, strain CNB1, hits give low values",0.948
same,normalized growth,"S. cerevisiae deletion strains, locus YKR001C, strain vps1, hits give low values",0.876 (active)
same,normalized growth,"S. cerevisiae deletion strains, locus YKR026C, strain gcn3, hits give low values",0.931
same,normalized growth,"S. cerevisiae deletion strains, locus YKR091W, strain srl3, hits give low values",0.968
same,normalized growth,"S. cerevisiae deletion strains, locus YLL001W, strain dnm1, hits give low values",0.938
same,normalized growth,"S. cerevisiae deletion strains, locus YLL026W, hits give low values",0.932
same,normalized growth,"S. cerevisiae deletion strains, locus YLL041C, strain sdh2, hits give low values",0.958
same,normalized growth,"S. cerevisiae deletion strains, locus YLR027C, strain aat2, hits give low values",0.93
same,normalized growth,"S. cerevisiae deletion strains, locus YLR039C, strain RIC1, hits give low values",0.811
same,normalized growth,"S. cerevisiae deletion strains, locus YLR058C, strain SHM2, hits give low values",0.901
same,normalized growth,"S. cerevisiae deletion strains, locus YLR102C, strain apc9, hits give low values",0.951
same,normalized growth,"S. cerevisiae deletion strains, locus YLR113W, strain HOG1, hits give low values",0.851 (active)
same,normalized growth,"S. cerevisiae deletion strains, locus YLR221C, strain rsa3, hits give low values",0.899 (active)
same,normalized growth,"S. cerevisiae deletion strains, locus YLR258W, strain gsy2, hits give low values",0.91 (active)
same,normalized growth,"S. cerevisiae deletion strains, locus YLR262C, strain YPT6 (second series), hits give low values",0.912
same,normalized growth,"S. cerevisiae deletion strains, locus YLR262C, strain YPT6, hits give low values",0.872
same,normalized growth,"S. cerevisiae deletion strains, locus YLR268W, strain sec22, hits give low values",0.832 (active)
same,normalized growth,"S. cerevisiae deletion strains, locus YLR320W, strain mms22, hits give low values",0.742 (active)
same,normalized growth,"S. cerevisiae deletion strains, locus YLR330W, strain CHS5, hits give low values",0.844 (active)
same,normalized growth,"S. cerevisiae deletion strains, locus YLR342W, strain FKS1 (second series), hits give low values",0.705 (active)
same,normalized growth,"S. cerevisiae deletion strains, locus YLR342W, strain FKS1, hits give low values",0.936
same,normalized growth,"S. cerevisiae deletion strains, locus YLR357W, strain rsc2, hits give low values",0.902
same,normalized growth,"S. cerevisiae deletion strains, locus YLR370C, strain arc18, hits give low values",0.947
same,normalized growth,"S. cerevisiae deletion strains, locus YLR371W, strain rom2, hits give low values",0.938
same,normalized growth,"S. cerevisiae deletion strains, locus YLR384C, strain iki3, hits give low values",0.952
same,normalized growth,"S. cerevisiae deletion strains, locus YLR418C, strain cdc73, hits give low values",0.66 (active)
same,normalized growth,"S. cerevisiae deletion strains, locus YML016C, strain PPZ1, hits give low values",0.959
same,normalized growth,"S. cerevisiae deletion strains, locus YML032C, strain rad52, hits give low values",0.889 (active)
same,normalized growth,"S. cerevisiae deletion strains, locus YML120C, strain ndi1, hits give low values",0.869 (active)
same,normalized growth,"S. cerevisiae deletion strains, locus YML124C, strain tub3, hits give low values",0.952
same,normalized growth,"S. cerevisiae deletion strains, locus YMR058W, strain fet3, hits give low values",0.932
same,normalized growth,"S. cerevisiae deletion strains, locus YMR078C, strain ctf18, hits give low values",0.93
same,normalized growth,"S. cerevisiae deletion strains, locus YMR125W, strain sto1, hits give low values",0.967
same,normalized growth,"S. cerevisiae deletion strains, locus YMR129W, hits give low values",0.956
same,normalized growth,"S. cerevisiae deletion strains, locus YMR205C, strain PFK2, hits give low values",0.842 (active)
same,normalized growth,"S. cerevisiae deletion strains, locus YMR223W, strain ubp8, hits give low values",0.92
same,normalized growth,"S. cerevisiae deletion strains, locus YMR231W, strain pep5, hits give low values",0.993
same,normalized growth,"S. cerevisiae deletion strains, locus YMR263W, strain SAP30, hits give low values",0.869 (active)
same,normalized growth,"S. cerevisiae deletion strains, locus YMR307W, strain GAS1, hits give low values",0.649
same,normalized growth,"S. cerevisiae deletion strains, locus YNL067W, strain RPL9B, hits give low values",0.87
same,normalized growth,"S. cerevisiae deletion strains, locus YNL071W, strain lat1, hits give low values",0.727 (active)
same,normalized growth,"S. cerevisiae deletion strains, locus YNL128W, strain TEP1, hits give low values",0.9
same,normalized growth,"S. cerevisiae deletion strains, locus YNL153C, strain GIM3, hits give low values",0.847 (active)
same,normalized growth,"S. cerevisiae deletion strains, locus YNL183C, strain NPR1, hits give low values",0.802 (active)
same,normalized growth,"S. cerevisiae deletion strains, locus YNL209W, strain ssb2, hits give low values",0.965
same,normalized growth,"S. cerevisiae deletion strains, locus YNL233W, strain BNI4, hits give low values",0.804 (active)
same,normalized growth,"S. cerevisiae deletion strains, locus YNL248C, strain rpa49, hits give low values",0.921
same,normalized growth,"S. cerevisiae deletion strains, locus YNL250W, strain rad50, hits give low values",0.939
same,normalized growth,"S. cerevisiae deletion strains, locus YNL271C, strain bni1, hits give low values",0.937
same,normalized growth,"S. cerevisiae deletion strains, locus YNL298W, strain CLA4, hits give low values",0.934
same,normalized growth,"S. cerevisiae deletion strains, locus YNL307C, strain MCK1, hits give low values",0.668 (active)
same,normalized growth,"S. cerevisiae deletion strains, locus YNL322C, strain KRE1 (second series), hits give low values",0.969
same,normalized growth,"S. cerevisiae deletion strains, locus YNR049C, strain mso1, hits give low values",0.97
same,normalized growth,"S. cerevisiae deletion strains, locus YNR052C, strain pop2, hits give low values",0.944
same,normalized growth,"S. cerevisiae deletion strains, locus YOL006C, strain TOP1, hits give low values",0.394 (active)
same,normalized growth,"S. cerevisiae deletion strains, locus YOL012C, strain htz1",0.489
same,normalized growth,"S. cerevisiae deletion strains, locus YOL147C, strain pex11, hits give low values",0.94
same,normalized growth,"S. cerevisiae deletion strains, locus YOR001W, strain rrp6, hits give low values",0.917
same,normalized growth,"S. cerevisiae deletion strains, locus YOR061W, strain CKA2, hits give low values",0.955
same,normalized growth,"S. cerevisiae deletion strains, locus YOR069W, strain VPS5, hits give low values",0.979
same,normalized growth,"S. cerevisiae deletion strains, locus YOR070C, strain gyp1, hits give low values",0.934
same,normalized growth,"S. cerevisiae deletion strains, locus YOR080W, strain dia2, hits give low values",0.957
same,normalized growth,"S. cerevisiae deletion strains, locus YOR083W, strain WHI5, hits give low values",0.865 (active)
same,normalized growth,"S. cerevisiae deletion strains, locus YOR106W, strain vam3, hits give low values",0.887
same,normalized growth,"S. cerevisiae deletion strains, locus YOR136W, strain idh2, hits give low values",0.954
same,normalized growth,"S. cerevisiae deletion strains, locus YOR144C, strain elg1, hits give low values",0.938
same,normalized growth,"S. cerevisiae deletion strains, locus YOR184W, strain ser1, hits give low values",0.799 (active)
same,normalized growth,"S. cerevisiae deletion strains, locus YOR231W, strain MKK1, hits give low values",0.881
same,normalized growth,"S. cerevisiae deletion strains, locus YOR265W, strain rbl2, hits give low values",0.952
same,normalized growth,"S. cerevisiae deletion strains, locus YOR270C, strain vph1, hits give low values",0.675 (active)
same,normalized growth,"S. cerevisiae deletion strains, locus YOR290C, strain snf2, hits give low values",0.822 (active)
same,normalized growth,"S. cerevisiae deletion strains, locus YOR316C, strain cot1, hits give low values",0.939
same,normalized growth,"S. cerevisiae deletion strains, locus YPL051W, strain arl3, hits give low values",0.887 (active)
same,normalized growth,"S. cerevisiae deletion strains, locus YPL055C, strain LGE1, hits give low values",0.754 (active)
same,normalized growth,"S. cerevisiae deletion strains, locus YPL078C, strain atp4, hits give low values",0.888 (active)
same,normalized growth,"S. cerevisiae deletion strains, locus YPL106C, strain sse1, hits give low values",0.856
same,normalized growth,"S. cerevisiae deletion strains, locus YPL240C, strain hsp82, hits give low values",0.951
same,normalized growth,"S. cerevisiae deletion strains, locus YPL241C, strain CIN2, hits give low values",0.985
same,normalized growth,"S. cerevisiae deletion strains, locus YPL256C, strain CLN2, hits give low values",0.882
same,normalized growth,"S. cerevisiae deletion strains, locus YPR119W, strain clb2, hits give low values",0.969
same,normalized growth,"S. cerevisiae deletion strains, locus YPR141C, strain kar3, hits give low values",0.975
same,normalized growth,"S. cerevisiae deletion strains, locus YPR163C, strain tif3, hits give low values",0.797 (active)
same,normalized growth,"S. cerevisiae deletion strains, locus YPR167C, strain met16, hits give low values",0.889 (active)
same,normalized growth,"S. cerevisiae deletion strains, strain wtn01, hits give low values",0.887 (active)
same,normalized growth,"S. cerevisiae strains, strain wild type, hits give low values",0.89 (active)
